Measurements taken from PubChem BioAssay AID1259399 (Fisher Drug Discovery Resource Center, 2018).
Hit rate of the full screen: of about 160,000 compounds, about 240 (0.15%) were called active. No stated cut-off is given here; in the data, active means inhibition above about 40%; inactive means the rest. For the sample, actives were picked, then their nearest neighbours and some compounds at random.

target: Cyclic GMP-AMP synthase (Mus musculus) (UniProt Q8C6L5); experiment: inhibition of Mus musculus cGAS, primary biochemical chemiluminescence screen (AID 1259399); conditions: recombinant cGAS, Kinase-Glo ATP depletion luminescence; at 12.5 µM; active compounds read high;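 further: 0% = negative control wells and 100% = reference inhibitor with no enzyme activity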
Sequence (Q8C6L5 whole entry, looked up): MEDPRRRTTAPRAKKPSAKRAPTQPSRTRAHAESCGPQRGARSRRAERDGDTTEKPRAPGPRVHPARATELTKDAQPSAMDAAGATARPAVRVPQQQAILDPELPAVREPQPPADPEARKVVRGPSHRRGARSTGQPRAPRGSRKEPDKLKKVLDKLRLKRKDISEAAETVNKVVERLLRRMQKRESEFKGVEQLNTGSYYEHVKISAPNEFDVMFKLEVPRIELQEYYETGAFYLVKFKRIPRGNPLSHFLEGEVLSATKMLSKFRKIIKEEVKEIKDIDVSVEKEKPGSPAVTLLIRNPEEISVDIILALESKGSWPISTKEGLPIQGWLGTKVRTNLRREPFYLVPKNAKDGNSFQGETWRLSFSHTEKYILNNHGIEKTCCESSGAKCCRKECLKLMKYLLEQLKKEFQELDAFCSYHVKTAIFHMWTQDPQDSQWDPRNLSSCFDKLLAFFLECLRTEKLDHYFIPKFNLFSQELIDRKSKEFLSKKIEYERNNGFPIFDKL

Row | SMILES | inhibition
1 | COc1cc(/C=C2/C(=O)N(c3ccc(Cl)c(Cl)c3)N=C2C)ccc1O | 27.3% (inactive)
2 | COc1ccccc1C(=O)N1CCN(c2ccc(F)cc2)C(=O)C1C (stereo not given) | -4.08% (inactive)
3 | COc1ccc(OC)c(CC(=O)NC2CC(C)(C)Cc3c2cnn3-c2cccc(F)c2)c1 (stereo not given) | -9.44% (inactive)
4 | Cc1nc(N2CCOCC2)ncc1-c1cc(=O)[nH]c(N2CCc3ccccc3C2)n1 | -6.34% (inactive)
5 | O=C(c1ccccc1)N1CCN2C[C@@H](c3ccccc3)[C@H](CO)[C@H]2C1 | -4.18% (inactive)
6 | c1ccc(Oc2cccc(-c3ccc4nnc(-c5ccc6nccnc6c5)n4c3)c2)cc1 | -8.11% (inactive)
7 | Cc1[nH]c2c(c1C(=O)NCCOc1ccccc1F)C(=O)CCC2 | -9.39% (inactive)
8 | CCc1ccc(NC(=O)CSc2nccn3nc(-c4ccc(C)cc4)cc23)cc1 | -6.93% (inactive)
9 | CC(C)(C)S(=O)(=O)c1ccc2nn(CC(=O)Nc3ccc(Cl)cc3)c(=O)n2n1 | -9.01% (inactive)
10 | CC(C)(C)S(=O)(=O)c1ccc(N2CCN(c3ccc(Cl)cc3)CC2)nn1 | -8.96% (inactive)
11 | CCc1cc(N2CCN(c3ccccc3F)CC2)nc(SCc2cccc(C(=O)NCC3CCCO3)c2)n1 (stereo not given) | -4.77% (inactive)
12 | CCCc1cc(C(=O)NC(CC)C2CCCO2)sc1C (stereo not given) | 3.24% (inactive)
13 | COCC(=O)Nc1cccc(-n2nc(OCCc3ccc(OC)cc3)nc2-c2ccc(C(F)(F)F)cc2)c1 | -3.56% (inactive)
14 | COc1ccccc1C(=O)N1CCN(CC(OCc2c(F)cccc2F)c2ccc(Cl)cc2)CC1 (stereo not given) | -2.63% (inactive)
15 | CC(C)(C)c1cc2nc(-c3ccccc3F)cc(C(=O)NC3CC3)n2n1 | -7.68% (inactive)
16 | COc1ccccc1C(=O)N1CCN(c2cccc(Cl)c2C)C(=O)C1C (stereo not given) | 51.1% (active)
17 | O=C(O)CN1C(=O)/C(=C\c2ccc(F)c(Br)c2)SC1=S | 49.9% (active)
18 | Cc1csc2nc(CSc3ncn[nH]3)cc(=O)n12 | -4.64% (inactive)
19 | Cc1oc(-c2ccc(C(F)(F)F)cc2)nc1CN(C)CC1COc2ccccc2O1 (stereo not given) | -4.73% (inactive)
20 | COc1ccc(C=C2SC(=S)NC2=O)cc1OC | 28% (inactive)
21 | CCc1nc2c(OCCOc3ccc(F)cc3)cccn2c1N(C)C(=O)c1ccncc1 | -2.55% (inactive)
22 | Cc1ccccc1OCC(=O)N(CCn1cccn1)c1nc2ccccc2s1 | 3% (inactive)

Row | SMILES | inhibition
23 | CCc1nc2c(OCC(N)=O)cccn2c1N(C)C(=O)c1ccc(OC)cc1 | -2.96% (inactive)
24 | Cc1cc(=O)[nH]c(SCc2cc(-c3ccco3)on2)c1C#N | 9.2% (inactive)
25 | Cc1nc2n(n1)C(=O)C(C(c1cccs1)N1CCN(CCO)CC1)S2 (stereo not given) | -7.74% (inactive)
26 | N#CC1C(=N)Oc2c(c(=O)oc3ccccc23)C12C(=O)Nc1ccc(Br)cc12 (stereo not given) | -4.42% (inactive)
27 | Cc1ccc(C)c(Cn2ccnc2CN(CC(C)C)C(=O)c2cccc(F)c2)c1 | -11.5% (inactive)
28 | CC(C)(C)c1cc(=O)n2[nH]cc(-c3ccccc3Cl)c2n1 | -1.72% (inactive)
29 | Cc1ccc(NC(=O)c2ccc(CSc3nc(Cl)cc(N4CCN(C/C=C/c5ccccc5)CC4)n3)cc2)cc1C | -2.86% (inactive)
30 | Cc1ccc(OC2(C(=O)N(C)Cc3cc(C4CC4)n[nH]3)CCNCC2)cc1 | -3.33% (inactive)
31 | COc1cccc(C(=O)N(Cc2cccc(OS(=O)(=O)c3ccc(F)cc3)c2)Cc2ccco2)c1 | -0.277% (inactive)
32 | CCCN1CCN(S(=O)(=O)c2[nH]ncc2C(=O)OCC)CC1 | -10.5% (inactive)
33 | COc1ccc(N2C(=O)c3cccc4cccc(c34)C2=O)cc1OC | -7.45% (inactive)
34 | COc1cccc(Cc2c(C)nc(C)nc2N2CCN(S(=O)(=O)c3ccc(NC(C)=O)cc3)CC2)c1 | -9.89% (inactive)
35 | O=C1OC(C[N+](=O)[O-])C(Cl)=C1Oc1ccccc1 (stereo not given) | 22.9% (inactive)
36 | S=C(NN=CC1CC=CCC1)NC1CCCCC1 (stereo not given) | -5.67% (inactive)
37 | COc1ccc(C(=O)N(Cc2ccc(F)cc2)Cc2cc(NC(=O)c3ccco3)ccc2N(C)C)cc1 | -0.342% (inactive)
38 | CCOc1ccccc1NC(=O)CC(=O)N1[C@H](C)CCC[C@@H]1C | -17.8% (inactive)
39 | COc1ccc(-n2ccnc(SCc3ccc(C)cc3)c2=O)cc1Cl | -6.1% (inactive)
40 | O=C1c2ccccc2C(=O)c2cc(Sc3ccccc3)ccc21 | -6.93% (inactive)
41 | Cc1ccccc1N1CCn2c1nc1c2c(=O)n(CCN2CCOCC2)c(=O)n1C | -8.88% (inactive)
42 | COc1ccc(C(NC(=O)C2CCN(CCCc3ccccc3)CC2)c2cccs2)cc1 (stereo not given) | -2.89% (inactive)
43 | O=C1NC2(CCN(Cc3ccccc3[N+](=O)[O-])CC2)Nc2ccc(Br)cc21 | -4.81% (inactive)
44 | CC[N+](C)(CC)CCC[n+]1c(-c2ccccc2)c2cc(N)ccc2c2ccc(N)cc21 | 78.9% (active)

Row | SMILES | inhibition
45 | CCOc1ccc(S(=O)(=O)Nc2ccc3oc(-c4ccccc4)cc3c2)cc1 | -4.93% (inactive)
46 | CC(C)CN(Cc1ccc(OS(=O)(=O)c2ccc(F)cc2)cc1)S(=O)(=O)c1ccc(Cl)cc1 | -3.83% (inactive)
47 | CC1C(=O)N(c2ccc3c(c2)OCO3)CCN1C(=O)c1ccccc1Cl (stereo not given) | 0.748% (inactive)
48 | CC(Nc1ccc([N+](=O)[O-])cc1S(=O)(=O)N1CCOCC1)c1ccc(F)cc1F (stereo not given) | -8.24% (inactive)
49 | CC(C)N(C(=O)CN1CCN(C(=O)c2cn(C)cc3c(=O)n(-c4ccccc4)nc2-3)CC1)C(C)C | -8.86% (inactive)
50 | CC1c2cccn2CCN1Cc1ccc(C#N)cc1F (stereo not given) | -13.4% (inactive)
51 | Cn1c(=O)n(Cc2ccc(Cl)cc2)c(=O)c2c1nc1oc(C(C)(C)C)cn12 | -8.53% (inactive)
52 | Brc1ccc(N=c2oc3ccccc3cc2-c2nc3ccccc3[nH]2)cc1 | -0.816% (inactive)
53 | C=C(C)CN(CC)C(=O)c1ccc(-c2ccc(OC)c(OC)c2OC)s1 | -8.29% (inactive)
54 | CNC(=O)CN(Cc1cccc(Br)c1)C1CC1 | -8.9% (inactive)
55 | CN(C)c1ccc(/C=C/C=C2/SC(N)=NC2=O)cc1 | -4.74% (inactive)
56 | N#Cc1ccc(-c2ccccc2)nc1SC(C(=O)O)c1ccccc1 (stereo not given) | -4.77% (inactive)
57 | CC1(C(=O)Nc2cccc3cccnc23)CCN1C(=O)Cc1ccccc1Cl (stereo not given) | -5.18% (inactive)
58 | CCN1CCN(C(=O)c2ccc(CSc3nnc(-c4cccs4)n3CC)cc2)CC1 | -5.22% (inactive)
59 | COc1ccc(C(=O)N2CCCC3(CC2)CNC(=O)O3)cc1N1CCOCC1 (stereo not given) | -11.6% (inactive)
60 | COc1cccc(C(CN2CCN(C(=O)c3oc4ccccc4c3C)CC2)OCc2cccc(Cl)c2)c1 (stereo not given) | -3.76% (inactive)
61 | CCCC1(C2CCN(C(=O)[C@H]3C[C@@H]4C=C[C@H]3C4)CC2)NC(=O)N(CCc2cccs2)C1=O (stereo not given in full) | -8.91% (inactive)
62 | CCOc1c(Br)cc(Br)cc1CNCC(=O)N1CCCC1 | -7% (inactive)
63 | COc1cccc(-c2cc(-c3ccc(C(=O)NCCc4ccc(OC)c(OC)c4)cc3)[nH]n2)c1 | -4.79% (inactive)
64 | O=C1OC(c2ccc(Cl)cc2)=NC1=Cc1ccc(N2CCOCC2)s1 | -5.28% (inactive)
65 | Cc1ccccc1N(CCCN1C(=O)c2cccc3cccc(c23)C1=O)C(=O)c1ccc([N+](=O)[O-])cc1 | 2.98% (inactive)
66 | COc1ccc(/C=C/C(=O)N2CCC3(CC2)CC3C(=O)N2CCN(c3ccccn3)CC2)cc1OC (stereo not given) | -22.2% (inactive)

Row | SMILES | inhibition
67 | CCc1ccc(-c2nn(-c3ccccc3)cc2C=NO)cc1 | -6.62% (inactive)
68 | COc1ccc(CCN(Cc2ccc(C)o2)C(=O)CN(CCN2CCCC2)C(=O)c2ccccc2C)cc1OC | -4.1% (inactive)
69 | C[N+](C)(CCCCCC[N+](C)(C)CCCN1C(=O)c2cccc3cccc(c23)C1=O)CCCN1C(=O)c2cccc3cccc(c23)C1=O | 75.6% (active)
70 | O=C(NC(c1ccccc1)c1ccc(Cl)cc1)C1CC1(c1ccccc1)c1ccccc1 (stereo not given) | -5.82% (inactive)
71 | N#Cc1ccc(-c2csc(NC(=O)c3cc([N+](=O)[O-])ccc3Cl)n2)cc1 | -5.77% (inactive)
72 | CC1=C(C(=O)OCC(C)C)C23C(=O)c4ccccc4C2(OC(=N)C3C#N)O1 (stereo not given) | -3.99% (inactive)
73 | COc1cccc(CNC(=O)Cn2c3ccc(F)cc3c3ncn(Cc4ccccc4)c(=O)c32)c1 | -6.62% (inactive)
74 | O=c1n(Cc2noc(-c3ccoc3)n2)nnn1-c1cccs1 | -17.5% (inactive)
75 | CN(C)CCNC(=O)c1nn(-c2cccc(C(F)(F)F)c2)c(=O)n(Cc2ccccc2F)c1=O | 1.41% (inactive)
76 | O=C(Nc1cccc(-c2cccc(-c3ccc(F)cc3)n2)c1)c1c(F)c(F)c(F)c(F)c1F | -6.45% (inactive)
77 | COc1ccc(-n2c(SCC(=O)N3CCN(C(=O)C(c4ccccc4)c4ccccc4)C(C)C3)nnc2-c2cccc(OC)c2)cc1 (stereo not given) | -6.69% (inactive)
78 | CCOC(=O)c1c(NC(=O)c2cccc3c2-c2ccccc2C3=O)c(-c2ccc(OC)c(OC)c2)cn1Cc1ccccc1 | -5.46% (inactive)
79 | CSc1cccc(NC(=O)NCCNc2cc(-n3ccnc3C)nc(C)n2)c1 | -12.2% (inactive)
80 | Cc1ccc(N(CCCCN2C(=O)c3ccccc3C2=O)C(=O)/C=C/c2ccccc2Cl)cc1 | -4.6% (inactive)
81 | CCn1c(=O)c(C(=O)NCC2CCCO2)nn(-c2ccccc2F)c1=O (stereo not given) | -8.2% (inactive)
82 | COc1ccc(C23CC4CC(CC(C(=O)NC5CC5)(C4)C2)C3)cc1 | -7.85% (inactive)
83 | COc1ccc(C2NC(=O)N(C)C3=C2C(=O)N(Cc2ccc(F)cc2)C3)cc1 (stereo not given) | -4.51% (inactive)
84 | Cc1ccc(S(=O)(=O)N(Cc2ccco2)Cc2nccn2Cc2ccc(C(F)(F)F)cc2)cc1 | -8.05% (inactive)
85 | N#CC1C(=N)SC(=N)C(C#N)C1c1cccc(O)c1 (stereo not given) | 57.5% (active)
